Results reported in PubChem BioAssay (NCATS).
Records with an inconclusive call do not appear. Where a call stands in place of a potency, no number is given. Active and inactive are the calls of the source. Unless noted, calls follow the shape of the dose curve; as a rule, active = well fitted curve in the direction sought with a large enough effect; inconclusive = small, poorly fitted or top-dose-only effect, or another doubt; inactive = no such curve, though single readings can be large; an effect the other way counts as inactive or inconclusive.

Legend:
[1] = qHTS assay to identify small molecule inhibitors of chordoma cells - UCH-1 (AID 1259355); also: nearly all actives have a fitted effect of over 55% in size; also: potency is read from the fitted curve at half-maximal effect
Summary of the method: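 800 cells/well, overnight attach; compounds pinned at 15 concs, then auranofin/camptothecin/doxorubicin/rubitecan/topotecan combo added; 48hr 37 C, 5% CO2; CellTiter-Glo, 30min RT, luminescence.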

[2] = qHTS assay to identify small molecule inhibitors of chordoma cells - UCH-2 (AID 1259356)
[3] = P-glycoprotein substrates identified in KB-8-5-11 adenocarcinoma cell line, qHTS therapeutic library screen (AID 1346987); also: nearly all actives have a fitted effect of over 65% in size; also: potency is read from the fitted curve at half-maximal effect
Summary of the method: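 Compounds are pinned in dose-response onto KB-8-5-11 cells (500 cells/well, colchicine-free medium) and left 72 h at 37 degree C. CellTiter-Glo luminescence then yields AC50 values.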

[4] = Natriuretic polypeptide receptor (hNpr1) antagonism - Pilot counterscreen GloSensor control cell line (AID 1347045; calls by dose curve)
Procedure: F. Fan, B. F. Binkowski, B. L. Butler, P. F. Stecha, M. K. Lewis, K. V. Wood, Novel genetically encoded biosensors using firefly luciferase. ACS Chem Biol 3, 346-351 (2008).
PROTOCOL TABLE (as described by Inglese J, Shamu CE and Guy RK. 2007)
SEQUENCE No. (e.g., 1, 2, 3, etc.); […] (e.g., Cells, Incubation, Reagent, etc.); VALUE and DESCRIPTION.
1. Cells. Seed 1500 HEK293 cGMP-sensor cells per well in 4uL into Greiner 1536-well white/solid bottom high base, TC plates.
2. Incubation. Incubate plated cells at 37C in 5% CO2, 95% RH overnight.
3. Reagent. Add 1uL per well GloSensor reagent from Promega (2% final concentration) or CO2 independent media vehicle control to respective columns of Greiner 1536-well plates.
4. Incubation. Incubate plated cells at room temperature for 2 h, protect from light.
5. Compounds. Library compounds and DMSO vehicle control added at 23nL per well, transferred by Pin Tool.
6. Incubation. Incubate plated cells for 30 min. at room temperature, protect from light.
7. Detector. GloSensor baseline pre-read luminescence measured using CCD-based camera (Viewlux).
8. Compound. Add 1uL of sodium nitroprusside (SNP) to 50 uM final concentration to stimulate soluble guanylyl cyclase (GC) or CO2 independent media as vehicle control.
9. Incubation. Incubate treated cells at room temperature for 20 min., protect from light.
10. Detector. GloSensor post-SNP luminescence measured using CCD-based camera (Viewlux).
NOTES (numbers refer to Sequence numbers above; values are from representative experiments)
1. HEK293 cells expressing GIP/pGS-40F were grown to 85-95% confluence (48-72 h) in T175 culture flasks (CO2 independent media supplemented with 10% FBS, 1% Pen/Strep antibiotics, and 1 ug/mL puromycin). Trypsinize and harvest cells from T175 culture flasks and filter through 40 um cell strainer. Cells counted with Invitrogen Countess (30,000,000 - 50,000,000 cells/flask).
2. Cells incubated for 24 h. at 37C in 95% RH incubator with metal lid having gas-exchange holes.
3. Prepare GloSensor Reagent (Promega): Reconstitute GloSensor luciferase substrate by adding 8.2mL Hepes buffer to 250mg substrate, mix well, protect from light and stored at -80C. Prepare a fresh 12% GloSensor solution in CO2 independent supplemented plating media (see above). Mix well and store at ambient temperature, protected from light. 1uL 12% GloSensor Luciferase Reagent added (2% final concentration) to respective columns of 9 x 1536-well Greiner plate with BioRaptr, 1uL CO2 independent plating media added to respective columns as vehicle control with BioRaptr.
4. […]
7. Read GloSensor + Antagonist/Compound baseline Luminescence on the ViewLux [Exposure, 30 s; Gain, High; Speed, Slow; Binning, 2X] […]
10. Read final luminescence on the ViewLux. […]

[5] = P-glycoprotein substrates identified in KB-3-1 adenocarcinoma cell line, qHTS therapeutic library screen (AID 1346986); conditions: KB-3-1 parental cells viability, CellTiter-Glo, 72 h; at 44.5 µM (top of the series); also: nearly all actives have a fitted effect of over 60% in size
Summary of the method: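 Viability read by CellTiter-Glo after 72 h compound exposure in dose-response of KB-3-1 and KB-8-5-11 (P-gp-high) cells. Hits needed AC50 < 10 uM, >50% maximum response and curve class -1.1 to -2.4. Cherry-picks retested ± tariquidar, including pcDNA/MDR-19 HEK-293 pair.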

ClC1=C(Cl)C2(Cl)C(CBr)CC1(Cl)C2(Cl)Cl (stereo not given)
Potency [1]: inactive
Potency [2]: inactive
Potency [3]: inactive

CN1C(=O)[C@@H](NC(=O)c2cc3ccccc3[nH]2)N=C(c2ccccc2)c2ccccc21
Potency [1]: inactive

C[C@@H]1CC[C@H]2[C@@H](C)C(=O)O[C@@H]3O[C@@]4(C)CC[C@@H]1[C@]32OO4
Potency [1]: inactive
Potency [2]: inactive

CC[n+]1c(-c2ccccc2)c2cc(N)ccc2c2ccc(N)cc21
Potency [1]: 7940 nM (active)
Potency [2]: inactive
Potency [3]: inactive

O=C(CCCN1CCC(n2c(=O)[nH]c3ccccc32)CC1)c1ccc(F)cc1
Potency [1]: inactive

CCOC(=O)c1cncn1C(C)c1ccccc1 (stereo not given)
Potency [1]: inactive
Potency [3]: inactive

C[C@H]1C(=O)O[C@@H]2CCN3CC=C(COC(=O)[C@](C)(O)[C@]1(C)O)[C@H]23
Potency [1]: inactive
Potency [3]: inactive

C[N+]1(C)[C@@H]2CC[C@H]1CC(OC(=O)C(CO)c1ccccc1)C2 (stereo not given in full)
Potency [1]: inactive
Potency [3]: inactive

OC(O)C(Cl)(Cl)Cl
Potency [2]: inactive
Potency [3]: inactive

C[C@@H]1O[C@@H](O[C@@H]2C=C3CC[C@@H]4[C@H](CC[C@]5(C)[C@@H](c6ccc(=O)oc6)CC[C@]45O)[C@@]3(C)CC2)[C@H](O)[C@H](O)[C@H]1O
Potency [1]: 100 nM (active)
Potency [3]: 19.7 nM (active)

CCN(Cc1ccc(Cl)nc1)/C(=C/[N+](=O)[O-])NC
Potency [1]: inactive
Potency [3]: inactive

CCCCCCCCCCCC[N+](C)(C)CCOc1ccccc1
Potency [2]: inactive
Potency [3]: inactive

COC(=O)C1=CCCN(C)C1
Potency [1]: inactive
Potency [3]: inactive
outcome [4]: inactive

C#C[C@]1(O)CC[C@H]2[C@@H]3CCC4=CC(=O)CCC4=C3C=C[C@@]21CC
Potency [1]: inactive
Potency [3]: 2060 nM (active)

CNC(=O)NC(O)C(Cl)(Cl)Cl (stereo not given)
Potency [1]: inactive
Potency [3]: inactive

c1ccc2nc(N3CCNCC3)ccc2c1
Potency [2]: inactive
Potency [3]: inactive

CCOC(=O)NC(O)C(Cl)(Cl)Cl (stereo not given)
Potency [1]: inactive
Potency [3]: inactive

O=c1n(Cl)c(=O)n(Cl)c(=O)n1Cl
Potency [1]: inactive
Potency [3]: inactive

CCCC[N+]1(C)[C@@H]2CC(OC(=O)[C@H](CO)c3ccccc3)C[C@H]1[C@@H]1O[C@@H]12 (stereo not given in full)
Potency [1]: inactive
Potency [3]: inactive

CC(C)C(Br)C(=O)NC(N)=O (stereo not given)
Potency [1]: inactive
Potency [3]: inactive

CCC(=O)O[C@H]1CC[C@H]2[C@@H]3CCC4=CC(=O)CC[C@]4(C)[C@H]3CC[C@]12C
Potency [1]: inactive
Potency [2]: inactive
Potency [3]: 2780 nM (active)

NC(=O)OCCCc1ccccc1
Potency [1]: inactive
Potency [3]: inactive

NCc1cccnc1
Potency [1]: inactive
Potency [3]: inactive

Clc1ccc(CO/N=C(\Cn2ccnc2)c2ccc(Cl)cc2Cl)c(Cl)c1
Potency [2]: inactive

CC[C@]1(O)CC[C@H]2[C@@H]3CCC4=CCCC[C@@H]4[C@H]3CC[C@@]21C
Potency [1]: inactive
Potency [2]: inactive
Potency [3]: 6510 nM (active)

CC(C)NCC(O)c1ccc(N)c(C#N)c1 (stereo not given)
Potency [1]: inactive
Potency [3]: inactive

C[C@@H]1CN(C2CCC(C#N)(c3ccc(F)cc3)CC2)CC[C@]1(C(=O)O)c1ccccc1 (stereo not given in full)
Potency [2]: inactive
Potency [3]: inactive

COP(=O)(OC)C(O)C(Cl)(Cl)Cl (stereo not given)
Potency [1]: inactive
Potency [3]: inactive

CN1[C@@H]2CC[C@H]1CC(OC(=O)c1cc(Cl)cc(Cl)c1)C2 (stereo not given in full)
Potency [2]: inactive

CCS(=O)(=O)C(C)(C)S(=O)(=O)CC
Potency [1]: inactive
Potency [3]: inactive

CN(C)C(=S)SSC(=S)N(C)C
Potency [2]: inactive

C[N+](C)(C)CCOC(=O)C(O)(c1ccccc1)c1ccccc1
Potency [1]: inactive
Potency [3]: inactive

COc1cc(N)c(Cl)cc1C(=O)NC1CN2CCC1CC2 (stereo not given)
Potency [1]: inactive
Potency [3]: inactive

Cc1ccc(N=CN(C)C=Nc2ccc(C)cc2C)c(C)c1
Potency [1]: inactive
Potency [3]: inactive

N#Cc1nn(-c2c(Cl)cc(C(F)(F)F)cc2Cl)c(N)c1S(=O)C(F)(F)F (stereo not given)
Potency [1]: inactive
Potency [3]: inactive

CC(C)(C)OC(=O)c1ncn2c1[C@@H]1CCCN1C(=O)c1c(Br)cccc1-2
Potency [1]: inactive
Potency [3]: inactive

CN1C(=O)CN=C(c2ccccc2)c2cc([N+](=O)[O-])ccc21
Potency [2]: inactive

CCC1(c2ccccc2)CCC(=O)NC1=O (stereo not given)
Potency [1]: inactive
Potency [3]: inactive

Cc1c(Cl)c(=O)oc2cc(OP(=O)(OCCCl)OCCCl)ccc12
Potency [1]: inactive
Potency [3]: 6510 nM (active)

CC(C)[N+](C)(CCC(C(N)=O)(c1ccccc1)c1ccccc1)C(C)C
Potency [1]: inactive
Potency [3]: inactive

CC[C@H]1C[C@H]2[C@@H]3CCC4=CC(=O)CC[C@@H]4[C@H]3CC[C@]2(C)[C@H]1O
outcome [5]: inactive

CCC1(CC)C(=O)NC(=O)NC1=O
Potency [1]: inactive
Potency [3]: inactive

CC(Cc1ccccc1)NCc1ccccc1Cl (stereo not given)
Potency [1]: inactive
Potency [3]: inactive

Oc1c(Br)cc(Br)cc1Br
Potency [1]: inactive
Potency [2]: inactive
Potency [3]: inactive

O=C(N[C@H]1N=C(c2ccccc2F)c2cccc3c2N(CC3)C1=O)c1cc2ccccc2[nH]1
outcome [5]: inactive

COc1ccc2c(C(=O)c3ccc(Cl)cc3)c(C)n(CC(=O)O)c2c1
outcome [5]: inactive

NC(=O)CN1CCCC1=O
outcome [4]: inactive
